Only some compounds are listed: those with a hit (about 2.4% of all), similar ones and a draw of the others.
Rpn11 block: blocks the human proteasome subunit Rpn11 | inhibition, % at 20 µM | 360,000 compounds, 0.59% hits | human 26S proteasome, Ub4-pepOG fluorescence polarization; 20S core pre-blocked with epoxomicin;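 active means inhibition at 20 µM, scaled to each plate's controls, above about 33%, limit read from the data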
Target sequence (O00487 whole entry, looked up): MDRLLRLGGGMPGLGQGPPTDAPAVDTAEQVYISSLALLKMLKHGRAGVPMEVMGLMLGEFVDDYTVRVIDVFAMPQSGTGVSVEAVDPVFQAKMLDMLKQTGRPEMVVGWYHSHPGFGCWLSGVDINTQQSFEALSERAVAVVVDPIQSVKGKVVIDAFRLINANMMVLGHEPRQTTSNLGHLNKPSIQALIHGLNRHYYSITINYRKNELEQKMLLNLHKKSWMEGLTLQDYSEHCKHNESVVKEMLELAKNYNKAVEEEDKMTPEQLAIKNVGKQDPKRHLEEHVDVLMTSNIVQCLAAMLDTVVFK
PP5 inh: PP5 (human) phosphatase inhibition. P53041. purified PP5c, OMFP substrate fluorescence. inhibition, % at 6.7 µM. 320,000 compounds, 0.18% hits. AID 1987;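 active means inhibition above the campaign's mean inhibition across all tested compounds plus 3 SD, cut at about 9.5% in these data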;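 further: 0% = DMSO only and 100% = 100 µM cantharidin control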
NadD block: inhibitors of Staphylococcus aureus NadD; purified NadD enzyme, colorimetric absorbance read-out; inhibition, % at 20 µM; 360,000 compounds, 0.78% hits; AID 602399; in the data active means inhibition above about 26%
PREPL inh: human PREPL enzyme inhibition; Q4J6C6; 320,000 compounds, 0.68% hits; AID 2751; recombinant PREPL, fluorescence polarization activity-based probe; inhibition, % at 5.96 µM; in the data active means inhibition above about 43%;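 further: 0% = enzyme with DMSO and 100% = wells lacking enzyme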
PP1 inh: PP1-alpha (human) inhibition in PP5 counter-screen; purified PP1alpha, OMFP fluorescence; 320,000 compounds, 0.9% hits; AID 2235; inhibition, % at 6.7 µM; P62136;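 active means inhibition above the mean inhibition of all tested compounds plus 3 SD, computed separately for each screening campaign, cut at about 15% in these data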
Target sequence (P62136 whole entry, looked up): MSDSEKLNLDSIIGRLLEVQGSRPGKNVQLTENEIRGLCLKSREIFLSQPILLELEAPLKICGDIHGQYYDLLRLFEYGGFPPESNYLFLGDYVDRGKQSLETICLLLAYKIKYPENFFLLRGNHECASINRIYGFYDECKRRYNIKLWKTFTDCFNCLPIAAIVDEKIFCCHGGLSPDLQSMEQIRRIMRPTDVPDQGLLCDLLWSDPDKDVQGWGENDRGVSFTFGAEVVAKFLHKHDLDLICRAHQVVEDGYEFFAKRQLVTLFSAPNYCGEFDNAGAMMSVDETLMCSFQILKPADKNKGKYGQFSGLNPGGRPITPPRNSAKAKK
Rpn11 confirm: confirmation of human proteasome Rpn11 inhibitors; shares compounds with Rpn11 block; inhibition, % at 20 µM; purified human 26S proteasome, Ub4-pepOG fluorescence polarization; proteasome pretreated with epoxomicin; 1,900 compounds, 29% hits
MMP-2 inh: blocks human MMP-2, flagging nonselective RPN11 hits | inhibition, % at 20 µM | shares compounds with Rpn11 block | AID 602330 | recombinant MMP-2, FRET peptide cleavage fluorescence | 1,900 compounds, 4% hits;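 further: human MMP-2 activated beforehand with APMA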
Thrombin FP: blocks bovine thrombin, flagging nonselective RPN11 hits; shares compounds with Rpn11 block; bovine thrombin cleavage of Ub4-pepOG, fluorescence polarization; inhibition, % at 20 µM; 1,900 compounds, 13% hits; AID 602333;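 active means mean inhibition at least 40% at 20 µM, or signal 3 deviations below plate average, so some actives read negative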;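 further: plate controls were thrombin with DMSO for no effect and buffer wells lacking thrombin for full effect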
NadD inh conf: NadD (S. aureus) inhibition, single concentration confirmation. shares compounds with NadD block. purified S. aureus NadD, colorimetric enzyme assay. inhibition, % at 20 µM. 2,000 compounds, 13% hits. AID 624309; in the data active means inhibition mostly above about 42%, no sharp cut-off; inactive means mostly below about 42%
Numbers without * were called inactive; x = no result given; + = active, no number. Unless noted, no stated cut-off is given here; in the data, active means inhibition above about 40%; inactive means the rest.

SMILES | Rpn11 block | PP5 inh | NadD block | PREPL inh | PP1 inh | Rpn11 confirm | MMP-2 inh | Thrombin FP | NadD inh conf
Nc1nc(-c2cc(O)ccc2[N+](=O)[O-])cc(-c2ccccc2)c1[N+](=O)[O-] | 40.2* | x | 52.9* | x | x | 43.3* | -21.3 | 15.4 | 8.2
O=C(NCCCN1CCOCC1)c1cccc(NC(=O)c2ccccc2)c1 | 45.8* | -1.0 | -3.7 | -14.2 | 0.0 | -2.7 | -17.6 | -7.0 | x
CCOC(=O)c1sc2nc3c(SCCC#N)cc(C(=O)c4cc(F)ccc4O)cn3c(=O)c2c1C | 44.9* | -1.2 | 33.2* | -5.0 | -2.0 | 24.6 | 4.8 | 16.3 | -8.0
COc1ccc(-n2c(=S)[nH]c3sc(-c4ccccc4)cc3c2=O)c(OC)c1 | 5.5 | -3.8 | 3.8 | -3.1 | -0.5 | x | x | x | x
CCOC(=O)C1(Cc2cccc(Cl)c2)CCCN(C(=O)C(C)(C)C)C1 (stereo not drawn) | 3.5 | 2.6 | -2.1 | 6.1 | 4.3 | x | x | x | x
O=S(=O)([N-]c1nc2ccccc2nc1-n1cc[n+](Cc2ccccc2)c1)c1ccccc1 | -2.6 | -2.8 | 4.0 | -1.3 | -3.6 | x | x | x | x
Cc1ccccc1-c1cc(C(=O)NCc2ccco2)n(CC2CC(c3cccnc3)=NO2)n1 (stereo not drawn) | -7.0 | 0.7 | 5.9 | 5.1 | -0.8 | x | x | x | x
O=[N+]([O-])c1ccc(N/N=C/c2sc(N3CCOCC3)nc2-c2ccccc2)c(S(=O)(=O)Nc2ccccc2Cl)c1 | 69.0* | x | 74.8* | x | x | 54.8* | -2.0 | 46.0* | 6.1
COc1cc(/C=c2\sc3n(c2=O)C(c2ccccc2)C(c2ccccc2)=NN=3)ccc1O (stereo not drawn) | 43.2* | -1.3 | 28.6* | 39.8 | -2.9 | 23.1 | 20.0 | 18.8 | 50.9*
Cc1ccc(CNC(=O)c2ccc(N3CCC4(CC3)CC(c3cccc(Br)c3)=NO4)c(NC(=O)c3cccc(C)c3)c2)cc1 | 42.1* | -2.5 | 36.4* | 6.8 | 5.2 | 7.1 | -0.7 | 8.5 | 1.3
COc1ccc(-c2cc(C(=O)Nc3cc(Cl)ccc3O)no2)cc1 | 51.0* | 1.4 | 3.2 | -3.0 | 1.4 | 11.9 | -7.4 | -5.1 | x
CN1CCN(c2ccc(-c3cc(NC=O)c4ncc(-c5ccc(F)c(Cl)c5)n4c3)cc2)CC1 | 48.5* | x | 19.3 | x | x | 27.4 | -7.9 | 14.2 | x
O=C(Cn1c2ccccc2c(=O)c2ccccc21)N/N=C/c1cc([N+](=O)[O-])ccc1N1CCCCCC1 | + | 2.5 | 49.6* | -4.5 | 3.5 | 19.4 | 7.7 | 11.9 | 3.4
Cc1ccc2oc(=O)c(/C=C(\O)c3ccco3)nc2c1 | 66.5* | -0.8 | 3.4 | -2.8 | 0.3 | 70.0* | -31.5 | -12.7 | x
COc1cc(NC(=O)CN(C)S(=O)(=O)c2ccc(C)cc2)cc(OC)c1 | 38.3* | 1.3 | -4.6 | 0.9 | 0.9 | 3.0 | 20.8 | -0.9 | x
CC1Nc2ncnc(N3CCc4ccccc4C3)c2N(Cc2ccc(Cl)cc2)C1=O (stereo not drawn) | 43.1* | 0.9 | 43.1* | -22.9 | 13.6 | 30.6 | 3.8 | 15.3 | 11.0
CN(C)c1ccc(/C=C(/NC(=O)c2ccccc2)C(=O)N2CCCC2)cc1 | 63.5* | 0.8 | 6.8 | -3.8 | 1.8 | 0.0 | 29.1 | -3.6 | x
CCCNC(=O)Cn1cnc2sc(C(=O)N3CCN(Cc4ccc5c(c4)OCO5)CC3)c(C)c2c1=O | -31.3 | 0.1 | 1.1 | 8.1 | 1.5 | x | x | x | x
Cc1ccc(C)c(-c2nnc(NC(=O)Cc3ccccc3)o2)c1 | -4.7 | 1.9 | 3.9 | 7.2 | -2.6 | x | x | x | x
CN(C)C(=O)c1ccc(NC(=O)c2cccc(S(=O)(=O)N3CCN(Cc4ccccc4)CC3)c2)cc1 | -1.7 | x | 5.9 | x | x | x | x | x | x
COc1ccc2c(C)cc(SCC#N)nc2c1 | 41.0* | -0.9 | -6.3 | 5.6 | -1.8 | 36.6 | -63.7 | 18.8 | x
CCCCNC(=O)C1c2ccccc2OCC(=O)N1Cc1ccccn1 (stereo not drawn) | x | x | 3.1 | x | x | x | x | x | x
COc1ccc(/C=c2/sc3n(c2=O)C(c2ccccc2OC)C2=C(N=3)c3ccccc3CC2)cc1O (stereo not drawn) | 47.5* | 1.7 | 52.6* | 5.0 | 4.9 | 24.5 | 23.4 | 0.2 | 26.9
COc1ccc(OCCn2cc(/C=N/NC(=O)c3ccncc3)c3ccccc32)cc1 | 0.5 | 3.7 | -0.8 | 34.8 | 0.7 | x | x | x | x
Cc1cc(C)nc(NC(=NCCc2c[nH]c3ccccc23)NC(=O)c2ccco2)n1 | -2.1 | -1.0 | 26.5 | -7.2 | -1.7 | x | x | x | x
SMILES | Rpn11 block | PP5 inh | NadD block | PREPL inh | PP1 inh | Rpn11 confirm | MMP-2 inh | Thrombin FP | NadD inh conf
CN1CCN(S(=O)(=O)c2cccc(C(=O)Nc3sc4c(c3C(N)=O)CCCC4)c2)CC1 | 90.3* | 1.4 | -2.7 | 12.7 | -3.7 | 5.9 | 25.1 | -2.6 | x
Cc1cc(/C=N/n2cnnc2)c(C)n1-c1ccc(Cl)cc1 | -1.4 | 3.5 | 8.5 | 11.6 | -3.6 | x | x | x | x
CCOC(=O)C1=C(C)N=c2s/c(=C\c3ccc(O)c([N+](=O)[O-])c3)c(=O)n2C1c1ccccc1OC (stereo not drawn) | 40.3* | 4.9 | 37.7* | 29.2 | 9.8 | 23.6 | -20.6 | -4.0 | 5.4
COc1cc(-c2cc(-c3ccc(F)cc3)nc(N)c2C#N)ccc1O | 97.1* | 2.2 | -6.2 | 13.4 | 2.8 | 0.5 | -11.7 | -7.2 | x
N#CNC(=Nc1cccc(F)c1)SCc1ccccc1 | 47.4* | 0.6 | -1.1 | 3.9 | -2.1 | -23.8 | -27.8 | -24.9 | x
COc1ccccc1-n1c(SCC(=O)N2CCOCC2)nc2ccccc2c1=O | -2.4 | 0.7 | -11.2 | 5.9 | 0.2 | x | x | x | x
O=C(Cc1ccc(Br)cc1)N1CCN(C(=O)c2ccco2)CC1 | -1.2 | 1.6 | 0.3 | 1.0 | -2.1 | x | x | x | x
Cc1ccc(NC(=O)CSc2ncnc3ccccc23)cc1S(=O)(=O)N1CCCCCC1 | 42.7* | 4.3 | 1.8 | 9.6 | 11.3 | 21.7 | 50.0* | -13.5 | x
CN1CCN(c2ccc3sc(-n4ccc5ccccc54)nc3c2)CC1 | -4.7 | x | 2.9 | x | x | x | x | x | x
O=C(O)c1cccc(-c2ccccc2)c1O | -1.8 | x | -0.5 | x | x | x | x | x | x
Cn1c(-c2c(N)n(CCCc3ccccc3)c3nc4ccccc4nc23)nc2ccccc21 | 44.5* | x | 35.1* | x | x | 35.4 | -7.0 | 22.7 | 10.3
CC(C)=CCC/C(C)=C/CNC(=O)C[C@H]1C[C@H](C(=O)N2CCCCC2)[C@@]2(CCc3ccccc3)c3[nH]c4cc(-c5ccco5)ccc4c3CCN2C1=O | 46.8* | x | 44.5* | x | x | 15.4 | 2.6 | 3.2 | 10.7

Compound activity from PubChem.
